# From PubChem BioAssay
# Where “and” joins values, the source holds several entries; their conditions need not be identical. Equal entries are not always repeated. Results filed as inconclusive are left out. For some of these results: Potency and affinity values are given separately. Calls of active or inactive are those of the source.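 Rule for the calls, unless noted: active = at least 20% inhibition of 6-phosphogluconate dehydrogenase activity; inactive = the rest.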
# Key:
# [1] = target: 6-phosphogluconate dehydrogenase, decarboxylating (Homo sapiens) (UniProt P52209); test: 6PGD enzyme inhibitors, primary screen, biochemical, human, recombinant enzyme, NADPH absorbance (AID 1159550); conditions: recombinant 6PGD, NADPH absorbance 341 nm; at 10 µM; stronger effect = higher value
# Chain of 6-phosphogluconate dehydrogenase, decarboxylating (Homo sapiens) (P52209 whole entry, looked up): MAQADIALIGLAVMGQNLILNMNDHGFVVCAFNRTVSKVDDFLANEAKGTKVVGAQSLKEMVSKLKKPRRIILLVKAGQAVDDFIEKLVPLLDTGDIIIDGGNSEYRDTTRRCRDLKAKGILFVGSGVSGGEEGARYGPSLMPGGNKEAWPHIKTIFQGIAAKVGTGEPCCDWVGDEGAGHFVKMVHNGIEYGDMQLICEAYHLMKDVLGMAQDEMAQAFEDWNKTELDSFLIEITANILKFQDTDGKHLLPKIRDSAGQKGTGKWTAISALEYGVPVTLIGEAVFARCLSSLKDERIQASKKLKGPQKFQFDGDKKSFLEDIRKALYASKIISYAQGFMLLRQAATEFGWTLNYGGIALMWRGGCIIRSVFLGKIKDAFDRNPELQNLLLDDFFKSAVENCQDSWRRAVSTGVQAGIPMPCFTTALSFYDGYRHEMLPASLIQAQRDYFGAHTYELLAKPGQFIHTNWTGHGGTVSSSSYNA
# [2] = tested on: Aerobactin synthetase IucA (Klebsiella pneumoniae hvKP1); test: Biochemical IucA enzyme inhibition primary screen of the Spectrum library (AID 1346200; call rule not given here;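 note: 100% = wells without compound and 0% = wells lacking enzyme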); conditions: malachite green pyrophosphate, A620, at 8 µM, stronger effect = lower value
# [3] = sensitizers of A549 cells to miR-34 induction, primary screen, imaging, A549 dox-inducible miR-34, nuclei and caspase counts (AID 1347080;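 active = compounds whose cell count with miR-34 switched on is under 0.7 times the count with it off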); conditions: A549 miR-34 inducible, Hoechst nuclei count, 48 h
# [4] = inhibitors of Cryptococcus chitosan production, flow cytometry, Cibacron Brilliant Red staining (AID 1347148; call rule not given here;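 note: compound exposure lasted three days at 37 degrees C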); conditions: Cryptococcus neoformans chitosan, stronger effect = lower value; at 10 µM unless noted
# [5] = target: Mitogen-activated protein kinase 7 (Homo sapiens) (UniProt Q13164); test: ERK5 transactivation activators in reporter cells, primary screen, cell-based, HTS (AID 1508626;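 active = luciferase signal above three times the same-plate solvent-only control wells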;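 note: luciferase driven by Gal4-ERK5 fusion binding five Gal4 sites before minimal TATA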); conditions: HeLa Gal4-ERK5 transactivation, 18 h, at 5 µM, stronger effect = higher value
# Chain of Mitogen-activated protein kinase 7 (Homo sapiens) (Q13164 whole entry, looked up, the tested form may be a part): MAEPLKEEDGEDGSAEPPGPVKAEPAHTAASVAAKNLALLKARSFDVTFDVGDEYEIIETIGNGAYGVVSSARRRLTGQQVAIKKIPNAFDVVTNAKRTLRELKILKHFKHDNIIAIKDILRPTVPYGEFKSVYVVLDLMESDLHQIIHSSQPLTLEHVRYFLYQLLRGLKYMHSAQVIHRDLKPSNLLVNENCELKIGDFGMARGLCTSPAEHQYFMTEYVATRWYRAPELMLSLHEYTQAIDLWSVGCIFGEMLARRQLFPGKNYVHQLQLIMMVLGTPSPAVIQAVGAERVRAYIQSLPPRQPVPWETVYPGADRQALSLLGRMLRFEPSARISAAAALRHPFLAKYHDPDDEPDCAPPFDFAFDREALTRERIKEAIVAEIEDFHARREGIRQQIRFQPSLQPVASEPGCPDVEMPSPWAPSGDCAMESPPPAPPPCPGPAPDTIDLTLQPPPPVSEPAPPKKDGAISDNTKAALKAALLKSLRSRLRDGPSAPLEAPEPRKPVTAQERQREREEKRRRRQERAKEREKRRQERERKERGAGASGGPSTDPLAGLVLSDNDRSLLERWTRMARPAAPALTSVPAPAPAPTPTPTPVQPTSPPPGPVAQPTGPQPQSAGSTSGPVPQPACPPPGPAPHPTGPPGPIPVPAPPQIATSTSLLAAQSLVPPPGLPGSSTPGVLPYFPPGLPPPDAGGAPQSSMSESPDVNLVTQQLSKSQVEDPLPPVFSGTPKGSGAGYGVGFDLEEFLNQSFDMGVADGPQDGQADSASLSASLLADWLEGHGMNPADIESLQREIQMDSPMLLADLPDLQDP
# [6] = polyglutamine-triggered caspase-3 activation inhibitors, cell-based (AID 1583); conditions: polyglutamine-induced caspase-3 activation, cell assay; stronger effect = higher value;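 tested at 10 µM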
# [7] = suppressors of polyQ aggregation in yeast, 75Q-TubU reporter (AID 1593); conditions: Yeast 75Q polyglutamine aggregation reporter
# [8] = rescue of polyQ-huntingtin neuronal dysfunction in worms, whole organism, C. elegans mechanosensory neurons, N-terminal huntingtin (AID 1599); conditions: touch response, stronger effect = higher value
# [9] = inhibitors of mitochondrial cytochrome c release, biochemical, purified mitochondria (AID 1603); conditions: stronger effect = lower value;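 note: mouse liver mitochondria challenged with calcium chloride; signal normalized to the plate average as 100%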
# [10] = inhibitors of polyQ protein aggregation (AID 1604); conditions: polyglutamine-induced protein aggregation inhibition assay; stronger effect = higher value; tested at 2.5 µM
# [11] = enhancers of glutamate uptake in motor neurons, MN-1 cell line (AID 1612); conditions: MN-1 motor neuron cells, stronger effect = higher value;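 note: tested at 1 µM final; 0% = mean of DMSO vehicle wells on each plate; positive means more glutamate uptake than control and negative means less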
# [12] = reducers of polyQ inclusions in PC12 cells, cell-based, NGF-treated PC12, GFPQ80 (AID 1614); conditions: PC12 NGF-treated GFP-polyQ80 inclusion reduction;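 note: lower means fewer inclusions and 0 means no inclusions at all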
# [13] = suppressors of polyglutamine aggregation in yeast, 75Q-TubH (AID 1616); conditions: S. cerevisiae 75Q-TubH polyglutamine aggregation suppression; stronger effect = higher value
# [14] = differential killing of epithelial or mesenchymal cells, primary screen, imaging, PC-3E GFP, TEM4-18 mCherry, co-culture (AID 1345086;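 active = compounds killing one labelled cell type while sparing the other, by normalised counts and ratio limits, not self-fluorescent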;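 for all read-outs here: cells exposed to compound for 72 h before imaging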;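 for red/green cell ratio (normalised): normalised mesenchymal count divided by normalised epithelial count so high means epithelial killing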); conditions: imaging cell counts, at 1 µM; for red/green cell ratio (normalised): actives lie on both sides
# [15] = target: NAD(+) hydrolase SARM1 (Homo sapiens) (UniProt Q6SZW1); test: SARM1 TIR NADase inhibitors, cell lysate, NAD-Glo luminescence (AID 1508614;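 active = compound whose remaining NAD level is above about 45 nM, limit read from the data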;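 note: higher remaining NAD means stronger inhibition of SARM1 NADase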); conditions: SAM-TIR HEK293T lysate NADase, at 1 µM, stronger effect = higher value
# Chain of NAD(+) hydrolase SARM1 (Homo sapiens) (Q6SZW1 whole entry, looked up): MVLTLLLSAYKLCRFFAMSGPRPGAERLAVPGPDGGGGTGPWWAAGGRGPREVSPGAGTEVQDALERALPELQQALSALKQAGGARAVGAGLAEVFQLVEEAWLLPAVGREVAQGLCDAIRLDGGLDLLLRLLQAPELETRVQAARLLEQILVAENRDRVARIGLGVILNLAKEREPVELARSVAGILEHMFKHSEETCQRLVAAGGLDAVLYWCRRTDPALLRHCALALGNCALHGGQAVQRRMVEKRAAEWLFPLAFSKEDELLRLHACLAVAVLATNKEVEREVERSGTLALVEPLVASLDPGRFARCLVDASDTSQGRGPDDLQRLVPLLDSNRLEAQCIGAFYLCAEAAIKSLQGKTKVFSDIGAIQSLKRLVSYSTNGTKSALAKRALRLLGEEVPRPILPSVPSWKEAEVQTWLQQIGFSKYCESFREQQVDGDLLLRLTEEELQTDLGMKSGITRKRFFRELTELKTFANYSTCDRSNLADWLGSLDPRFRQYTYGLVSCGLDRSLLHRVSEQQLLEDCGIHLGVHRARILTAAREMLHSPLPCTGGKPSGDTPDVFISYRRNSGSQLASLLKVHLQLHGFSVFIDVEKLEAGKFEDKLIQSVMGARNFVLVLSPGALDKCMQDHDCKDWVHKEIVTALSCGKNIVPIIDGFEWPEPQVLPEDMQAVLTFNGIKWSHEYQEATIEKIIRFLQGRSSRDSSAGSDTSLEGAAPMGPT
# [16] = liver-stage malaria parasite growth inhibition, primary screen, cell-based, HepG2, luciferase luminescence, HepG2 viability (AID 624349; in the data active = parasite load remaining mostly below about 12%, no sharp cut-off; inactive = mostly above about 10%;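 note: 100% = mean of DMSO negative control wells on the same plate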); conditions: P. berghei liver stage in HepG2, luciferase luminescence, concentration not given here; parasite load remaining: stronger effect = lower value; viability: measured here: HepG2 viability without parasites
# [17] = tested on: Aerobactin synthetase IucA (Klebsiella pneumoniae); test: IucA aerobactin synthetase inhibitors, biochemical, Tocris library, absorbance (AID 1345561; call rule not given here;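 note: 100% = enzyme without compound and 0% = no enzyme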); conditions: purified IucA enzyme assay, absorbance (OD) read-out; stronger effect = lower value; concentration not given here
# [18] = growth inhibition of DIPG glioma cells, dose response, cell-based, SU-DIPG-XVII, MIPE5.0, CellTiter-Glo, qHTS (AID 1347060; cut-off not given, nearly all actives have AC50 up to about 26 µM); conditions: SU-DIPG-XVII viability, CellTiter-Glo ATP luminescence
# [19] = growth inhibition of DIPG glioma cells, dose response, cell-based, JHH-DIPG-1, MIPE4.0, CellTiter-Glo, qHTS (AID 1347062; cut-off not given, nearly all actives have AC50 up to about 27 µM;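 note: cells exposed to compound for two days before readout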); conditions: JHH-DIPG-1 viability, CellTiter-Glo ATP luminescence
# [20] = JHH-DIPG-1 glioma cell viability, MIPE5.0 library, CellTiter-Glo luminescence, qHTS (AID 1347067; cut-off not given, nearly all actives have AC50 up to about 26 µM;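 note: cells exposed to compound for 48 hours before readout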); conditions: JHH-DIPG-1 glioma viability, CellTiter-Glo ATP luminescence
# [21] = SU-DIPG-XXV glioma cell viability, MIPE5.0 library, qHTS (AID 1347068; cut-off not given, nearly all actives have IC50 up to about 30 µM)
# [22] = viability rescue of complex I mutant cybrids, primary screen, cell-based, galactose medium, ATP luminescence (AID 1645843;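 active = z-score of at least 1.8 in each of two replicates, scored against plate mean and spread of sample wells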;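 note: positive z means more ATP and so rescue of galactose-driven cybrid death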); conditions: complex I mutant cybrid cells, 72 h, stronger effect = higher value
# [23] = survival rescue of mitochondrial mutant cells in low glucose, primary screen, MELAS cybrids, Rieske KO mouse fibroblasts, CellTiter-Glo (AID 1508586;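 active = mean z-score across replicates of 1.96 or higher in either the MELAS or the Rieske mutant cell line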;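 note: z relative to plate mean and SD of compound and empty wells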)
# [24] = measured here: relative caspase fold change +Dox/-Dox
# [25] = measured here: total cells with miR-34 induction, stronger effect = lower value
# [26] = measured here: total cells without miR-34 induction
# [27] = measured here: epithelial PC-3E GFP cell survival
# [28] = measured here: mesenchymal TEM4-18 mCherry cell survival
compound,measurement,setting,value
COc1cccc2c1cc([N+](=O)[O-])c1c(C(=O)O)cc3c(c12)OCO3,inhibition,[1],-5.9% (inactive)
same,activity remaining,[2],103% (inactive)
same,fold change,[3]; stronger effect = lower value,1.04 (inactive)
same,fold change,[3]; [24],1.14
same,cell count,[3]; [25],4170
same,cell count,[3]; [26],4020
same,fold fluorescence,[4],4.86 [at 146.5 µM] (inactive)
same,luciferase signal,[5],36 AU (inactive)
C[C@@H]([C@H](O)c1ccccc1)N(C)C,inhibition,[6],-9.65%
same,score,[7],1.49
same,rescue above control,[8],-3.5
same,cytochrome c release ratio,[9],0.95
same,inhibition of aggregation,[10],81%
same,glutamate uptake change,[11],13.8%
same,inclusion score,[12],2
same,aggregation suppression score,[13],1.19
same,inhibition,[1],4.3% (inactive)
same,red/green cell ratio (normalised),[14],0.91 (inactive)
same,normalised cell number,[14]; [27],1.19
same,normalised cell number,[14]; [28],1.09
same,fold change,[3]; stronger effect = lower value,0.94 (inactive)
same,fold change,[3]; [24],0.912
same,cell count,[3]; [25],8870
same,cell count,[3]; [26],9440
same,remaining NAD,[15],10 nM (inactive)
same,luciferase signal,[5],108 AU (inactive)
CCOP(=S)(OCC)SCn1c(=O)oc2cc(Cl)ccc21,inhibition,[1],-13.8% (inactive)
same,activity remaining,[2],96.1% (inactive)
CNC(=O)CSP(=S)(OC)OC,inhibition,[1],-17.5% (inactive)
same,activity remaining,[2],98.2% (inactive)
Oc1c(Cl)c(Cl)c(Cl)c(Cl)c1Cl,inhibition,[1],4.09% (inactive)
same,red/green cell ratio (normalised),[14],0.88 (inactive)
same,normalised cell number,[14]; [27],1.25
same,normalised cell number,[14]; [28],1.1
same,luciferase signal,[5],480 AU (active)
CC(C)(O)[C@@H]1[C@H]2OC(=O)[C@@H]1[C@]1(O)C[C@H]3O[C@]34C(=O)O[C@H]2[C@]14C,inhibition,[6],-16.4%
same,score,[7],1.49
same,rescue above control,[8],8.41
same,cytochrome c release ratio,[9],0.87
same,inhibition of aggregation,[10],51%
same,glutamate uptake change,[11],14.8%
same,inclusion score,[12],2
same,aggregation suppression score,[13],1.53
same,parasite load remaining,[16],79% (inactive)
same,viability,[16],91.4%
same,inhibition,[1],6.64% (inactive)
same,red/green cell ratio (normalised),[14],0.89 (inactive)
same,normalised cell number,[14]; [27],1.1
same,normalised cell number,[14]; [28],0.99
same,activity remaining,[2],107% (inactive)
same,luciferase signal,[5],84 AU (inactive)
O=c1cccc2n1CC1CNC[C@H]2C1,parasite load remaining,[16],134% (inactive)
same,viability,[16],104%
same,inhibition,[1],-36.3% (inactive)
same,remaining activity,[17],96.4% (inactive)
same,outcome,[18],inactive
same,AC50,[19],2.64 µM (active)
same,outcome,[20],inactive
same,outcome,[21],inactive
same,fold change,"[3]; stronger effect = lower value, cell number ratio, induced over uninduced",0.809 (inactive) and 0.946 (inactive)
same,fold change,[3]; [24],1.71 and 1.27
same,cell count,[3]; [25],8130 and 8990
same,cell count,[3]; [26],10000 and 9510
same,remaining NAD,[15],10 nM (inactive)
same,luciferase signal,[5],60 AU (inactive)
same,z-score,[22],1.16 (inactive)
NCC(N)C(=O)c1ccccc1 (centres undefined),inhibition,[1],-14.8% (inactive)
same,activity remaining,[2],109% (inactive)
CNC(=O)Oc1ccccc1OC(C)C,inhibition,[1],-1.91% (inactive)
same,red/green cell ratio (normalised),[14],1 (inactive)
same,normalised cell number,[14]; [27],1.06
same,normalised cell number,[14]; [28],1.05
same,fold change,[3]; stronger effect = lower value,0.96 (inactive)
same,fold change,[3]; [24],0.908
same,cell count,[3]; [25],8560
same,cell count,[3]; [26],8930
same,remaining NAD,[15],10 nM (inactive)
same,luciferase signal,[5],88 AU (inactive)
CC(=O)OC1CN2CCC1CC2 (centres undefined),inhibition,[6],0.37%
same,score,[7],1.53
same,rescue above control,[8],-10.7
same,cytochrome c release ratio,[9],0.82
same,inhibition of aggregation,[10],22.1%
same,glutamate uptake change,[11],24.5%
same,inclusion score,[12],2
same,aggregation suppression score,[13],1.12
same,inhibition,[1],8.99% (inactive)
same,red/green cell ratio (normalised),[14],0.81 (inactive)
same,normalised cell number,[14]; [27],1.08
same,normalised cell number,[14]; [28],0.87
same,fold change,[3]; stronger effect = lower value,0.909 (inactive)
same,fold change,[3]; [24],0.869
same,cell count,[3]; [25],8550
same,cell count,[3]; [26],9400
same,z-score,"[23]; MELAS cybrid survival, CellTiter-Glo 48 h, stronger effect = higher value",-3.18 (inactive)
same,z-score,"[23]; Rieske KO mouse fibroblast survival, CellTiter-Glo 72 h",-1.86
same,remaining NAD,[15],10 nM (inactive)
OC[C@@H]1CCCN2CCCC[C@H]12,parasite load remaining,[16],133% (inactive)
same,viability,[16],91.1%
same,inhibition,[1],-5.58% (inactive)
same,red/green cell ratio (normalised),[14],0.92 (inactive)
same,normalised cell number,[14]; [27],0.97
same,normalised cell number,[14]; [28],0.89
same,activity remaining,[2],109% (inactive)
same,luciferase signal,[5],48 AU (inactive)
COC(=O)/C(C)=C\CC12OC(C)(C)C3CC(C=C4C(=O)c5c(OC)c6c(c(CC=C(C)C)c5OC431)OC(C)(CCC=C(C)C)C=C6)C2=O (centres undefined),inhibition,[1],-0.84% (inactive)
same,activity remaining,[2],98.7% (inactive)
CNC(=O)N(C)c1nnc(C(C)(C)C)s1,inhibition,[1],-12.3% (inactive)
same,activity remaining,[2],98% (inactive)
